# Rows were chosen to be rich in hits. Some 12% of all compounds tested hit in one or more screens of this group.
# G9a block – blocks human histone lysine methyltransferase G9a; Potency, µM (titrated, usually from 102 µM), hits mostly inhibitors; G9a H3K9 monomethylation, AlphaScreen, 2 h; 350,000 compounds, 8.8% hits; Q96KQ7; AID 504332; also: nearly all actives have a fitted effect of over 75% in size
# Target sequence (Q96KQ7 913-1193 limits assumed): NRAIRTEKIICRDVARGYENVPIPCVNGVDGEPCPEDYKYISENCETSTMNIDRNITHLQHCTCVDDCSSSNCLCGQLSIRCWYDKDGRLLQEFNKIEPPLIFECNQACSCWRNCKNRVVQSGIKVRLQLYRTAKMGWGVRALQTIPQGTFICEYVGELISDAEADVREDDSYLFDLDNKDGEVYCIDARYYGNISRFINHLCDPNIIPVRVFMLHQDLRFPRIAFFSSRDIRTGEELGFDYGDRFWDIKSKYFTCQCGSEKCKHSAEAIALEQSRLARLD
#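 Readings reflect AlphaScreen signal from monomethyl-H3K9 antibody detection. HMT at 20 nM; substrate b-H3K9 500 nM; cofactor SAM 20 uM; 2 h RT reaction; compounds tested as titrations in qHTS with 15 min preincubation.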
# Sfp PPTase inh – inhibitors of Bacillus subtilis Sfp phosphopantetheinyl transferase; 310,000 compounds, 3.5% hits; AID 1490; Potency, µM, usual class: inhibitors; Biochemical Sfp PPTase activity, qHTS; Q9F4F7;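 also: the enzyme is Sfp with the accession as filed and its product quenches rhodamine fluorescence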
#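 Fluorescence-quenching assay with 15 nM Sfp, 5 uM rhodamine-CoA and 12.5 uM BHQ-2-labelled ybbR peptide in pH 7.6 Hepes/MgCl2 buffer. Enzyme was pre-incubated with compound for 15 min at room temperature. Rate was taken from the 30-min fluorescence change (525/598 nm).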
# JMJD2A Tudor inh – blocks the human JMJD2A Tudor domain; O75164; AlphaScreen JMJD2A-Tudor / H3K4me3 peptide binding; Potency, µM (series often up to 114 µM), actives largely listed as inhibitors; 390,000 compounds, 4.4% hits; AID 504339; also: nearly all actives have a fitted effect of over 50% in size
# L3MBTL1 block – blocks human L3MBTL1; Q9Y468; AlphaScreen L3MBTL1–H3K9me1 peptide binding; Potency, µM (highest dose often 57.1 µM), actives largely listed as inhibitors; 230,000 compounds, 0.66% hits; AID 485360; also: nearly all actives have a fitted effect of over 60% in size
#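 Read-out is AlphaScreen signal from streptavidin donor and nickel chelate acceptor beads (10 ug/mL final each) bridging L3MBTL1 (50 nM) and biotinylated K9-monomethylated H3(1-15) peptide (75 nM), after 30 min compound exposure at room temperature.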
# BAZ2B inh – inhibitors of human BAZ2B bromodomain; Q9UIF8; AlphaScreen BAZ2B-H3K14Ac peptide displacement; Potency, µM (series often up to 114 µM), usual class: inhibitors; 360,000 compounds, 4.4% hits; AID 504333; also: nearly all actives have a fitted effect of over 60% in size
#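 In this displacement format the biotinylated H3(5-23) peptide acetylated at Lys14 serves as ligand at 50 nM, with BAZ2B at 50 nM in PBS pH 7.4 containing 0.01% Tween-20. Donor and acceptor beads are 10 ug/mL final.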
# HP1b binding inh – HP1-beta chromodomain-methylated histone interaction inhibition | 390,000 compounds, 0.56% hits | Potency, µM (titrated, usually from 114 µM), hits mostly inhibitors | P83916 | AlphaScreen HP1-beta / biotin-H3K9me3 peptide binding; also: nearly all actives have a fitted effect of over 70% in size
# Target sequence (P83916 whole entry, looked up): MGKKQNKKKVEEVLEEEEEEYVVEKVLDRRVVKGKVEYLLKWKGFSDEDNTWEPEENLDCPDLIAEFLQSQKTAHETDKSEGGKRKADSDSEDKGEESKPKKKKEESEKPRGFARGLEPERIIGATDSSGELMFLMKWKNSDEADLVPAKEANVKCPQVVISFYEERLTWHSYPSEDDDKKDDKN
#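 HP1-beta protein (50 nM final) preincubated 30 min at room temperature with biotinylated H3(1-18)K9me3 peptide (50 nM) in PBS pH 7.4, 0.01% Tween-20, then compound added for 30 min. AlphaScreen streptavidin donor/nickel chelate acceptor beads (10 ug/mL final), 30 min dark, luminescence read.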
# Hits are given with their value; - = inactive; ? = inconclusive; . = no result shown; ! = not confirmed by another sample; [ ] = another dose, or the depositor's remark. Calls follow the shape of the dose curve; as a rule, active = well fitted curve in the direction sought with a large enough effect; inconclusive = small, poorly fitted or top-dose-only effect, or another doubt; inactive = no such curve, though single readings can be large; an effect the other way counts as inactive or inconclusive.
SMILES,G9a block,Sfp PPTase inh,JMJD2A Tudor inh,L3MBTL1 block,BAZ2B inh,HP1b binding inh
CCOc1ccc(CNc2ccc(CNc3ncn[nH]3)cc2)cc1,-,-,-,?,?,-
Oc1ccc(Cl)cc1C1C=C(c2ccc3c(c2)OCO3)NC(c2ccc(Cl)cc2)N1 (centres undefined),.,.,-,.,.,-
COc1ccc(OC)c(-c2csc(NC(=O)CN3C(=O)C4CCCCC4C3=O)n2)c1 (centres undefined),50µM,.,?,-,?,?
O=C(CSc1nc2ncc(Cl)cc2[nH]1)c1ccc2c(c1)OCO2,?,-,-,.,-,-
O=C(Nc1cnn(Cc2ccc(F)cc2)c1)c1cnn2c(C(F)F)cc(-c3ccccc3)nc12,.,14.1µM,-,.,-,-
CN(C)c1ccc(NC(=O)CSC2=Nc3ccccc3C3=NC(CCC(=O)NCc4cccs4)C(=O)N23)cc1 (centres undefined),?,.,?,.,?,-
COc1ccc(CCn2c(N)c(C(=O)NCc3ccco3)c3nc4ccccc4nc32)cc1,-,?,-,-,-,-
CN1CCN(c2ccc(NC(=O)c3cc([N+](=O)[O-])ccc3N3CCOCC3)cc2)CC1,.,-,-,.,?,-
Cc1ccc(S(=O)(=O)NC2=C(N3CCN(Cc4ccccc4)CC3)C(=O)c3ccccc3C2=O)cc1,7.1µM,-,7.1µM,.,7.9µM,8.9µM
CC1(C)CC2C1CC[C@]1(C)CCC3C(C(=O)O)CC(=O)O[C@]32C1 (some centres undefined),.,-,.,.,.,.
FC(F)(F)c1ccccc1/C=N/n1c(C2CCCCC2)n[nH]c1=S,8.9µM,?,?,.,-,-
Cc1ccc(C2C(C#N)=C(N)SC(N)=C2C#N)cc1,45µM,-,?,-,-,-
Cc1c(-c2ccccn2)c(=O)[nH]n1-c1ccc(F)cc1,-,-,?,-,50.1µM,-
Cc1nc(C(=O)NNC(=O)c2ccc(Cl)cc2)cs1,?,-,-,-,-,-
CCOc1ccccc1NC(=O)C(NCCc1ccc(OC)cc1)c1ccccc1 (centres undefined),.,?,-,.,50µM,-
S=c1[nH]nc(-c2ccccc2)n1/N=C/C=C/c1ccco1,1.26µM,50.1µM,20µM,?,?,-
COC(=O)CSc1nnc(-c2cccc(NC(=O)c3ccc(C)cc3)c2)n1C,-,-,-,-,-,-
CC(C)n1c(S(=O)(=O)O)nc2ccccc21,45µM,-,-,-,-,-
COc1cc(C(=O)Nc2ccccc2C(=O)NCc2cccnc2)cc(OC)c1OC,-,-,-,.,-,-
COc1ccc2c(c1)C(=O)[C@H](OC(=O)N[C@H]1CCCc3ccccc31)[C@@H](c1ccc(OC)c(Br)c1)O2,.,-,.,.,.,.
Cc1[nH][nH]c(=O)c1C(c1ccc(-c2ccc(Cl)cc2Cl)o1)c1c(C)[nH][nH]c1=O,7.1µM,50µM,.,.,?,.
NS(=O)(=O)c1ccc(Nc2nc(-c3ccc4ccccc4c3)cs2)cc1,35.5µM,-,?,.,-,-
O=c1c2ccccc2nc(COc2ccccc2)n1/N=C/c1ccc(O)cc1O,-,-,-,-,?,-
COc1ccc(NC(=O)Nc2sc(NS(=O)(=O)c3ccccc3)nc2C)cc1,50µM,45µM,-,-,-,-
CCCC(=O)NC(=S)Nc1sc2c(c1C(N)=O)CCC2,7.9µM,40µM,-,-,-,-
SMILES,G9a block,Sfp PPTase inh,JMJD2A Tudor inh,L3MBTL1 block,BAZ2B inh,HP1b binding inh
CC(C)CC(=O)Nc1nc2nc(-c3ccccc3)cc(=O)n2[nH]1,?,.,?,.,50.1µM,-
COc1ccc(NC(=O)/C(C#N)=C\c2ccc(N3CCOCC3)o2)cc1,?,-,-,-,-,-
Cc1ccc2oc(-c3ccccc3C(=O)O)cc(=O)c2c1,-,-,-[11.4 µM],-,-,-
COc1cccc(OC)c1C(=O)Nc1nnc(-c2cccs2)s1,.,-,-,-,-,-
CC(=O)CC(=O)Nc1ccc(C(N)=O)cc1,25µM,-,-,-,-,-
NS(=O)(=O)c1ccc(N=C2C(=O)Nc3ccccc32)cc1,.,-,-,-,-,-
O=C(CC1(O)C(=O)N(C/C=C/c2ccccc2)c2ccccc21)c1ccccn1 (centres undefined),50.1µM,-,?,-,-,-
CCOCCCn1c(=S)[nH]c2cc(C(=O)NCCOC)ccc2c1=O,?,79µM,40µM,-,?,-
COc1ccc(N2CCN(CC(O)COC(C)(C)C)CC2)cc1 (centres undefined),10µM,-,17.8µM,-,44.7µM,?
Cc1ccc(C(=O)NC(=S)Nc2ccccc2N2CCOCC2)cc1C,22µM,-,?,.,?,?
CCOC(=O)c1oc2ccc(CNC(C)(C)C)c(Cl)c2c1C,8.9µM,-,10µM,-,50µM,-
CCN(CC)S(=O)(=O)c1ccc2nc(NC(=O)c3ccc(Br)o3)sc2c1,-,.,-,.,-,-
Cc1ccc(NNC(=O)c2sccc2Cl)c(C)c1,.,.,?,.,.,-
Cc1cccc(Oc2ccc(NC(=O)CCC(=O)OCC(=O)c3ccc(Br)cc3)cc2)c1C,-,.,-,.,-,-
Cc1cc(C(=O)COc2cccnc2[N+](=O)[O-])c(C)n1-c1ccccc1,?,-,-,-,?,-
Cc1oc(-c2cccc(Cl)c2)nc1CN1CCCC(C(=O)NCc2ccc(Cl)cc2)C1 (centres undefined),-,.,?,.,?,-
COc1cc(N2N=C(c3ccccc3)CC2c2ccccc2)c(C=O)cc1C=O (centres undefined),-,-,-,-,-,-
Cc1ccc(C)c(NC(=O)CN(C)C(=O)CSCc2c(C)noc2C)c1,31.6µM,.,-,-,-,-
Clc1cccc(C(c2ccc3nc[nH]c3c2)n2ccnc2)c1 (centres undefined),?,-,.,.,.,.
Cc1ccc(C)c(N2CCN(C(=O)CCc3nnc4n(C)c(=O)c5ccccc5n34)CC2)c1,-,.,-,.,-,-
CC1CC(C)(C)NC(=S)N1CC(=O)NCc1ccccc1Cl (centres undefined),?,-,-,-,-,-
S=C(c1ccc(-c2ccccc2Cl)o1)N1CCOCC1,?,14µM,40µM,.,40µM,?
COc1ccc(CC(=O)Nc2sccc2C#N)cc1S(=O)(=O)N1CCOCC1,39.8µM,.,-,-,-,-
NC(=O)c1c(NC(=O)CN2C(=O)CCC2=O)sc2c1CCCCC2,15.8µM,?,-,-,-,-
N#CCN1C(=O)C2CCCN2c2ccc(S(=O)(=O)N3CCOCC3)cc21 (centres undefined),20µM,?,-,.,-,-
Cc1c2c(=O)n(-c3nc4ccccc4s3)nc-2cc(O)n1Cc1ccccc1,.,-,-,.,39.8µM,-

# Source: PubChem (National Center for Advancing Translational Sciences (NCATS))
